# Compound activity: PubChem BioAssay, National Center for Advancing Translational Sciences (NCATS)
# In the library only some 2.4% were active in any assay of this set; here they are far more common.
# D2 ag-1 = agonists of human D2 dopamine receptor; P14416; HEK293 T-REx D2 cells, calcium flux agonist mode; activation, % at 2 µM; 340,000 tested, 0.53% active; AID 485358;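 active = activation over 3 SD above normal in the single-dose calcium agonist read, cut at about 30% in these data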
# Target sequence (P14416 whole entry, looked up): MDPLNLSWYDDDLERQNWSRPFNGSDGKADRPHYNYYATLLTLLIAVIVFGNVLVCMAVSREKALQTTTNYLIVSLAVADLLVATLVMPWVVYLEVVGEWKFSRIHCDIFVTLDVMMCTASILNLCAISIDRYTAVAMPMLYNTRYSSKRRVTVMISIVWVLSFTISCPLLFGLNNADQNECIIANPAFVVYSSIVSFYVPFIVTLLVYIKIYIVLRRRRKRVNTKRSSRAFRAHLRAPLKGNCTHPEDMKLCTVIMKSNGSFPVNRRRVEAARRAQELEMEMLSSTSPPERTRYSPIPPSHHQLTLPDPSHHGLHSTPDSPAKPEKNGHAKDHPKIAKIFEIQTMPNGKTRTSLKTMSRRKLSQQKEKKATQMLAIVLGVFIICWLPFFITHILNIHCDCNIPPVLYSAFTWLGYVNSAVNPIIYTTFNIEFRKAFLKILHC
#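 Calcium-flux readout, 1 cycle/sec over 180 s following compound pin transfer, in inducible HEK293 Trex D2 cells (force-coupled); dopamine controls included. Positive calcium responses during this window marked compounds as potential agonists.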
# D2 PAM-1 = positive allosteric modulators of human D2 dopamine receptor. P14416. HEK293 T-REx D2, calcium flux, EC20 dopamine potentiation. potentiation, % at 10 µM. 340,000 tested, 0.34% active;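 active = potentiation over 3 SD above the plate norm, cut at about 30% in these data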
#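 Tetracycline-induced HEK293 T-REx cells force-coupled to calcium signalling expressed D2; compounds were pin-added after a 10 s baseline, read kinetically 180 s, then an EC20 dopamine challenge followed with a further 180 s calcium read.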
# D2 ag-2 = agonists of human D2 dopamine receptor (beta-arrestin); AID 624465; DiscoveRx PathHunter D2 beta-arrestin, luminescence, 90 min; 100% = 57 uM dopamine signal; activation, % (concentration not given with the values); 360,000 tested, 0.084% active; P14416; in the data active = activation above about 40%; inconclusive = between about 15% and that limit
#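 Agonist mode: compounds alone added to overnight-plated D2 PathHunter cells for 90 min at 37 C, with 57 uM final dopamine (EC100) defining full response. Beta-arrestin recruitment detected by chemiluminescent reagent, read after 1 h at ambient temperature.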
# D2 PAM-2 = human D2 receptor positive allosteric modulation; P14416; DiscoveRx D2 beta-arrestin cells, luminescence, 90 min; 100% = 57 uM dopamine signal; potentiation, % (concentration not given with the values); 360,000 tested, 0.23% active; in the data active = potentiation above about 50%; inconclusive = mostly about 30% to 49%
#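 PathHunter D2 cells, attached overnight at 37 deg C, received compound in DMSO plus dopamine at EC20 (50 nM final) for 90 min at 37 deg C. Beta-arrestin recruitment was read as luminescence after 1 h with detection reagent at ambient temperature.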
# D2 antag = antagonists of human D2 dopamine receptor; P14416; HEK293 TREx D2 cells, calcium flux, dopamine EC80; inhibition, % at 10 µM; 340,000 tested, 2% active; AID 485344; in the data active = inhibition above about 30%; inactive = below that, where a call was filed
#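 Dopamine at EC80 is the agonist stimulus; test compounds precede it by 180 s. Calcium flux read kinetically in a force-coupled, inducible HEK293 T-REx D2 cell line.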
# A number is an active result; i = inactive; ? = inconclusive; nt = no result shown.
SMILES,D2 ag-1,D2 PAM-1,D2 ag-2,D2 PAM-2,D2 antag
Cc1cc(F)ccc1C(O)c1ncc(-c2ccccc2Cl)[nH]1 (centres undefined),nt,nt,i,i,nt
CCN(CC(=O)NC)S(=O)(=O)c1ccc(Br)cc1,i,34,i,i,i
Cc1cc(C)c2[nH]c(C(=O)Nc3ccc4c(c3)OCO4)cc2c1,i,i,i,i,i
COc1ccc(C(=O)Nc2ccccc2SCc2cc(=O)n3nc(C)sc3n2)cc1OC,i,i,i,i,i
Oc1c(C=Nc2ccccc2Cl)[nH]c2ccccc12,nt,nt,i,i,nt
COc1ccc(S(=O)(=O)N2CCCCCC2)cc1C(=O)N1CCN(c2ccc(F)cc2)CC1,nt,nt,i,i,nt
CCOC(=O)c1[nH]c2ccccc2c1NC(=O)c1ccccc1OCC,i,i,nt,nt,nt
CCC(C)(C)NC(=O)C(c1cccn1C)N(C(=O)Cn1nnc2ccccc21)c1ccc(OC)cc1OC (centres undefined),i,i,i,i,30
CCN(CC)CCN(C(=O)C1=COCCO1)c1nc2cc3c(cc2s1)OCO3,i,i,i,i,i
CCCCNC(=O)CNC(=O)c1nn(-c2ccc(OC)cc2)c(=O)c2ccccc12,i,i,i,i,i
Cc1ccsc1/C=N/NC(=O)c1ccncc1,i,i,i,i,i
O=C(O)c1cnn(-c2nc(-c3cccc([N+](=O)[O-])c3)cs2)c1C(F)(F)F,i,i,i,i,31
OCCN1CCN(CC/C=C2/c3ccccc3Sc3ccc(C(F)(F)F)cc32)CC1,i,i,i,i,83
CCc1ccc(N/C(=N/c2nc(C)cc(C)n2)NC(C)=O)cc1,i,i,i,i,i
Cc1c(C(=O)OCC2CCCCC2)[nH]c2c1C(=O)CC(c1ccc(Cl)cc1)C2 (centres undefined),i,nt,nt,nt,nt
CNC(=S)N1CCC(c2nc3ccccc3s2)CC1,i,i,i,i,68
O=C1/C(=C/C=C/c2ccco2)SC(=S)N1NS(=O)(=O)c1ccccc1,i,i,i,i,42
O=C(COc1ccc(F)cc1)Nc1cccc(OCc2cc(=O)n3ccccc3n2)c1,i,i,nt,nt,nt
CCN1CCN(CC(O)COc2cccc(OC)c2)CC1 (centres undefined),i,i,i,i,i
Cc1nc2c(-c3ccccc3)c(C)nn2c(C)c1CCC(=O)N1CCOCC1,i,32,i,i,i
Nc1nonc1/C(=N/O)N1CCN(CCO)CC1,i,i,i,i,51.1
CN(C(=O)c1ccnn1C)C1CCCN(Cc2ccccc2F)C1 (centres undefined),i,i,i,i,i
Cc1nc2ccc(C(=O)N3CCCC(CO)(Cc4ccc(F)cc4F)C3)cc2nc1C (centres undefined),i,i,i,i,30
O=[N+]([O-])c1ccccc1OCCCN1CCc2ccccc2C1,i,i,i,i,75
Cc1ccc2nc(-c3ccccc3)cc(C(=O)N3CC(C)OC(C)C3)c2c1 (centres undefined),i,i,i,i,i
SMILES,D2 ag-1,D2 PAM-1,D2 ag-2,D2 PAM-2,D2 antag
Cc1ccc(-c2cc(C(=O)NC3CCCC3)no2)cc1,i,i,i,i,i
c1ccc(CO/N=C(\c2ccc(C3CC3)nc2)C2CC2)cc1,i,i,i,i,i
CCOC(=O)c1c(SCC(=O)Nc2nc(C)cs2)nc(=O)[nH]c1C,i,i,i,i,32
CC(C)Cc1cc(CN2CCCC(CO)(Cc3cccc(Cl)c3)C2)[nH]n1 (centres undefined),i,i,i,i,53
COc1ccc(N2CCN(C3CCCN(Cc4ccc(F)cc4)C3)CC2)cc1 (centres undefined),i,i,i,i,i
Cn1c(=O)c2c(ncn2CC2OCCO2)n(C)c1=O,i,i,i,i,32
COc1ccc2c3c(ccc2c1)C(=O)/C(=C/O)CC3,nt,nt,?,52,nt
Cc1ccc(NC2=C/C(=N/S(=O)(=O)c3cccs3)c3ccccc3C2=O)cc1,i,i,i,57.8,i
Cn1c(=O)c(C(=O)CN2CCOCC2)c(N)n(Cc2ccccc2)c1=O,i,i,i,i,i
COc1ccc(C/C(N)=N/n2cnnc2)cc1Cl,i,i,i,i,i
CCOC(=O)C1(CC2CC2)CCN(Cc2cn(C)c3ccccc23)CC1,i,i,i,i,30.3
C=CCC1c2cccc(C(=O)O)c2C(=O)N1c1cccc(C)c1 (centres undefined),i,i,i,i,32
CN(C(=O)c1nn(C)c2c1CSc1ccccc1-2)c1ccccc1Cl,i,i,i,i,i
CC1CCCCC1NC(=O)CCNS(=O)(=O)c1cc(Br)cnc1N (centres undefined),i,i,i,i,33
Cc1cc(C)nc(NC(=S)Nc2cccc(F)c2)c1,i,i,i,i,i
O=C(NC1=C(Nc2ccc(Cl)cc2)C(=O)c2ccccc2C1=O)c1ccccc1,i,i,i,51,i
CCOC(=O)/C(=C\c1ccccc1)C(=O)CCN1CCOCC1,nt,nt,i,i,nt
COc1ccc(C(=O)Nc2ccc(C(F)(F)F)n(C)c2=O)cc1,i,i,i,i,i
COc1cccc(/C=N/Nc2ccc(C(=O)O)cc2)c1O,i,i,i,78.6,i
COc1cccc(-c2nnc(SCC(=O)NC3CCS(=O)(=O)C3)n2C)c1 (centres undefined),i,i,i,i,39
COc1cc(Nc2cc(C)nc3ncnn23)cc(OC)c1OC,i,i,i,i,31.9
CC(OC(=O)c1c2c(nc3ccccc13)/C(=C\c1ccc3c(c1)OCO3)CCC2)C(=O)Nc1ccc(S(N)(=O)=O)cc1 (centres undefined),100,i,i,i,i
COC(=O)[C@H](C)NC(=O)NC1CCN(Cc2ccccc2)CC1,i,i,i,i,50
CC(NC(=O)CN(C)CC(=O)Nc1ccc(F)c(F)c1F)c1ccccc1 (centres undefined),i,i,i,i,49.4
COc1cc2ncnc(NCc3ccccc3C)c2cc1OC,i,i,i,i,i
SMILES,D2 ag-1,D2 PAM-1,D2 ag-2,D2 PAM-2,D2 antag
Cc1ccc(S[C@@H](CCN2CC[C@H](O)CCC2=O)c2ccccc2)cc1,i,i,i,i,i
O=C(C1CC1)N1CCc2cc(Br)cc(S(=O)(=O)N3CCN(c4ccccn4)CC3)c21,i,i,i,i,46
Cc1ccc(S(=O)(=O)N2CCN(C(=S)NCCc3ccccc3)CC2)cc1,i,i,i,i,i
COCCCNC(=O)CN1C(=O)COc2ccc(S(=O)(=O)N3CCOCC3)cc21,i,i,i,i,i
COc1ccc(OC)c(S(=O)(=O)Nc2cccc3c(O)cccc23)c1,nt,nt,i,i,nt
COc1ccc(CNCC(C)NCc2ccc(OC)c(OC)c2)cc1OC (centres undefined),i,i,i,i,i
Cc1ccn2c(Nc3ccc4c(c3)OCO4)c(-c3ccc(C)o3)nc2c1,i,i,nt,nt,nt
CC(=O)N1c2ccc(S(=O)(=O)N3CCCC3C(=O)Nc3ccc(C)cc3)cc2CC1C (centres undefined),i,i,i,i,36.7
COc1ccc(Oc2coc3cc(OC(=O)c4cccs4)ccc3c2=O)cc1,i,36.6,i,i,i
Cc1sc(N/N=C/c2cccs2)nc1-c1ccccc1,i,i,?,66,i
